From PubChem
The list is not random: actives were taken first. Their share in the collection is about 12%.
Insulin prom inh: inhibitors of insulin promoter-driven GFP, primary screen, imaging, TRM-6 cells (human fetal islet line), eGFP reporter, cell count | reporter expression induced with tamoxifen | inhibition, % at 2 µM | actives 0.9% (n = 130,000) | AID 1273, 2008;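 active = inhibition above the mean plus 3 SD, with well images judged a real hit on visual review, cut at about 60% in these data, passing the limit was not always enough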
ROMK mod: ROMK potassium channel modulators, primary screen, cell-based, thallium flux, MLSMR library. ATP-sensitive inward rectifier potassium channel 1 (Homo sapiens), P48048. Tet-inducible ROMK, thallium flux fluorescence; actives lie on both sides. B-score at 10 µM. actives 2% (n = 130,000). AID 1918, 2009;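 active = signal ratio slope over the read window, or its plate-corrected B-score, at least 3 SD from the plate mean, either direction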;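 also: B-score of the F/F0 ratio slope over 7 to 12 s after thallium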
Target sequence (P48048 whole entry, looked up): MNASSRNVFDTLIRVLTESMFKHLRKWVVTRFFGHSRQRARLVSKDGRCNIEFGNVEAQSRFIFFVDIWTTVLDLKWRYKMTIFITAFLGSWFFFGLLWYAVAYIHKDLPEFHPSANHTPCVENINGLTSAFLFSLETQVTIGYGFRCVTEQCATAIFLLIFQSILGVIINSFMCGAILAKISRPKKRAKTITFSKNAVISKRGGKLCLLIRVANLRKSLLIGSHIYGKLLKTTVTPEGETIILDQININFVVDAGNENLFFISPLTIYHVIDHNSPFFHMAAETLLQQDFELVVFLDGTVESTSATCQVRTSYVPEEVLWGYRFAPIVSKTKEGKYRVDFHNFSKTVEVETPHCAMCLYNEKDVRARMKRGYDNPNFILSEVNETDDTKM
L major viab: Leishmania major promastigote growth inhibition, primary screen | Leishmania major promastigotes, resazurin fluorescence viability | actives 9% (n = 200,000) | inhibition, % at 10 µM; in the data active = inhibition above about 50%;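 also: promastigotes grown with compound for 44 hours at 28 °C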
Cl transport mod: KCC2 cotransporter modulators, thallium flux, primary screen, cell-based, HEK293 KCC2, FluoZin-2 fluorescence, MLSMR; Solute carrier family 12 member 5 (Homo sapiens), Q9H2X9; KCC2 cells, thallium flux FluoZin-2 fluorescence; B-score of Tl+ flux slope (higher = more flux/activation; lower = inhibition) at 10 µM; actives 2.2% (n = 190,000);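 active = thallium flux slope and its plate-corrected score both differing from the plate sample mean at a set confidence after two filtering rounds, in either direction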;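 also: slope of fluorescence scaled to starting intensity during 10 to 20 s after thallium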
Ins promoter up: insulin promoter activators in MIN6 cells, imaging, high-content screening, mouse beta cells | MIN6 insulin promoter-GFP reporter; active compounds read high | z-score at 5 µM | actives 0.3% (n = 190,000);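 active = z-score above 3 at 5 µM with at least 500 cells counted in the well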
WT yeast gro inh: growth inhibition of WT strain, primary screen, mitochondrial fusion inhibitor project, WT and mutant strains, chemical genetic. AID 1362, 2008. mitochondrial fusion phenotypic screen. actives 2.1% (n = 190,000). inhibition, % at 10 µM; in the data active = inhibition above about 58%; tested in S. cerevisiae
Starred values were filed as active, the others as inactive; . = not tested or not shown.

SMILES	Insulin prom inh	ROMK mod	L major viab	Cl transport mod	Ins promoter up	WT yeast gro inh
O=C(Nc1nnc(C2CC2)s1)C1CC(=O)N(c2ccc3c(c2)OCCO3)C1 (stereo not drawn)	.	0.43	-9	-0.58	.	7
CSCCC(NC(C)=O)C(=O)OCC(=O)N(c1ccccc1)c1ccccc1 (stereo not drawn)	-3	1.3	-9	-1.9	0.57	-14
CC1CCN(C(=O)C2Cc3ccccc3CN2S(=O)(=O)c2ccc(F)cc2)CC1 (stereo not drawn)	.	0.12	22	-0.41	-0.04	-2
CC(=O)c1ccc(OCCn2cnc3ccccc32)cc1	18	.	51*	0.7	-0.12	3
COC(=O)CCN(C1CCCCC1)S(=O)(=O)c1ccc(S(=O)(=O)NC2CCCCC2)cc1	-56	-1.2	99*	-0.14	.	14
CC(C)(CO)Nc1ccc([N+](=O)[O-])cc1[N+](=O)[O-]	17	-0.06	2	0.68	-0.27	-11
CCC(C)NS(=O)(=O)c1ccc(S(=O)(=O)N(CC(=O)Nc2ccccc2)CC2CCCO2)cc1 (stereo not drawn)	-41	-0.13	60*	.	-0.27	-15
COc1cc(S(=O)(=O)N(Cc2cccs2)CC2CCCO2)ccc1-n1cnnn1 (stereo not drawn)	15	.	55*	-0.59	0.09	6
Cc1cccn2cc(CCNC(=O)c3ccco3)nc12	.	.	2	.	1.3	-10
COC(=O)c1sccc1NC(=O)Nc1cc(C)ccc1C	.	.	-2	.	0.75	18
Cc1ccc(-c2nn(-c3ccccc3)cc2CNCc2ccccc2)cc1	.	-2.5	62*	-0.52	-0.55	81
O=C1c2ccccc2-c2n[nH]c(=O)c3ccc(N4CCCCC4)c1c23	.	0.027	23	0.4	-2.7	63*
CC(C)CC(C(=O)NC1CCCCC1)N(Cc1cccs1)C(=O)c1snc(C(N)=O)c1N (stereo not drawn)	-14	-1.7	16	-0.37	-0.45	17
Cc1ccc(Nc2nc(CSc3nnc(-c4cccs4)o3)cs2)cc1	43	.	-1	0.34	-0.24	16
CC(C)CN(CCOc1cccc(N2C(=O)C3=C(CCCC3)C2=O)c1)CC(C)C	36	.	63*	0.0023	0.41	13
CCC(=O)Oc1c(-c2ccccc2)c2nc3ccccc3nc2c2ccccc12	-376	1	23	0.017	.	.
CCOC(=O)c1cccc(NC(=O)/C=C/c2ccc3c(c2)OCO3)c1	-56	-0.35	9	-2.7	0.07	10
CCOC(=O)c1sc2nc(CN3CCCCC3)nc(Cl)c2c1C	0	-0.13	5	0.65	-1.7	-16
CC(=O)Oc1ccc2c(C)cc(=O)oc2c1	18	0.85	-5	-1.2	.	-9
COC(=O)c1c(NC(=O)CSc2nc3nc(C)cc(C)n3n2)sc(C)c1C	4	.	52*	-0.95	-0.15	12
COC(=O)c1ccccc1NC1=C/C(=N\S(=O)(=O)c2cccs2)c2ccccc2C1=O	0	0.14	100*	.	-0.3	62*
Fc1ccccc1Cn1c2[n+](c3ccc(C(F)(F)F)cc31)CCCCC2	.	-0.45	14	0.24	-2	14
CCOC(=O)c1c(C)n(C)c2ccc(OCC(O)CN3CCN(C)CC3)cc12 (stereo not drawn)	.	.	76*	.	-0.22	8
Oc1c(C(Nc2ccccn2)c2cccnc2)cc(Cl)c2cccnc12 (stereo not drawn)	27	-0.62	94*	-0.97	-0.41	-25
CC1CCN(CCCOc2ccc(Cl)cc2Br)CC1	-21	0.23	87*	0.056	-0.19	27
SMILES	Insulin prom inh	ROMK mod	L major viab	Cl transport mod	Ins promoter up	WT yeast gro inh
COc1ccc(CC(=O)Nc2ccc(C(=O)NCC(C)C)cc2)cc1	3	.	54*	-0.21	0.42	-24
CCC(CC)C(=O)c1c[nH]c(C(=O)NCCCN2CCOCC2)c1	27	.	-2	-1.4	-0.19	82*
COc1cc(CN2CCNC(=O)C2CC(=O)N(C)Cc2cccnc2)cc(OC)c1 (stereo not drawn)	.	0.6	-8	-0.37	.	2
O=C(CC(SCCO)c1ccc2c(c1)OCO2)c1cccs1 (stereo not drawn)	.	.	73*	0.13	-0.3	8
CCN(CC)C(=O)CN(c1ccc(Cl)cc1)S(=O)(=O)c1ccccc1	11	0.94	90*	.	-0.09	-15
CC1=NN(c2ccccc2)C(=O)/C1=C/C=C/c1ccc(N(C)C)cc1	0	0.016	68*	-0.062	0.05	54
Cn1ncc(Br)c1C(=O)Nc1ccc(Cl)cn1	.	.	-6	-0.77	-0.03	-4
CCOC(=O)c1c(C)n(C)c2ccc(O)c(CN3CCC(C)CC3)c12	-51	.	61*	-0.24	-0.94	7
Cc1cc(NCCCCO)n2c(nc3ccccc32)c1C#N	-105	0.67	11	-1.3	-0.25	24
COc1cnc(-c2ccccn2)nc1Oc1ccc(F)cc1F	.	0.21	37	-2.4	-1.3	47
COc1ccc(S(=O)(=O)NCCSCc2cccc(C)c2)cc1Br	-33	0.45	-2	0.17	-0.18	65*
CCOC(=O)c1ccccc1NC(=O)Cn1cnc2c(cnn2-c2ccc(F)cc2)c1=O	-15	0.5	0	.	0.04	18
CSc1nnnn1-c1c(C)cccc1C	.	1	.	-0.007	-0.37	.
Cc1ccn2c(CNCCn3nc(C)cc3C)c(C(=O)N3CCCCCC3)nc2c1	.	1.5	-1	0.54	-0.87	21
CNS(=O)(=O)c1ccc(NC(=O)c2cncc(Br)c2)cc1	.	0.32	-1	-0.26	-0.21	7
O=C(COC(=O)c1ccc(=O)n(Cc2ccccc2)n1)Nc1ccc2c(c1)OCCO2	.	-0.16	-1	.	0.03	9
CCOc1cccc(/C=N/NC(=S)Nc2ccccc2[N+](=O)[O-])c1O	28	0.055	95*	1.3	-1.3	17
CCCCn1c(=O)[nH]c(=O)c2c1nc(-c1ccc(CC)c([N+](=O)[O-])c1)n2C	-33	0.43	84*	0.58	-2.2	3
Cn1cc(SCC(=O)O)c2ccccc21	83*	1.7	-6	-0.036	.	11
Cc1cc(C)c(NC(=O)CN(C2CCCCC2)C2CCCCC2)c(C)c1	.	-0.76	96*	.	-0.32	36
CC(O)CNCCCOc1cccc(Oc2ccccc2)c1 (stereo not drawn)	.	-1.3	99*	-0.079	0.51	-12
Cc1nn(C)cc1CNC(=O)c1ccc(F)cc1	.	.	-6	0.59	-0.2	-28
COc1cccc(NC(=O)Cn2nc(Cc3cccnc3)c3ccccc3c2=O)c1	.	.	3	-1.2	0.39	-8
CN1CCN(c2ccc(-c3ccc4ccccc4n3)cc2)CC1	.	-0.17	92*	-2.1	2	73*
O=C(CSc1nc2ccccc2c(=O)n1CCCN1CCOCC1)c1c[nH]c2ccccc12	.	0.25	53*	-0.14	.	-10
